Results filed as inconclusive are left out. Active and inactive are the calls of the source. Calls follow the shape of the full dose curve.
Assay: Primary qHTS to identify inhibitors of SARS-CoV-2 cell entry (AID 1645846); also: nearly all actives have a fitted effect of over 45% in size
Conditions: SARS-CoV-2 pseudovirus cell entry assay, luminescence; activity change, negative = inhibition: at 57.1 µM (top of the series) unless noted
Summary of the method: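 Using luciferase-reporting pseudoviruses carrying Wuhan-Hu-1 spike, the screen tracks entry into stably ACE2-expressing cells over 48 hr. Activity is expressed relative to spike particles versus particles lacking any fusion protein.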
Potency is read from the fitted curve at half-maximal effect.

| SMILES | Potency | activity change, negative = inhibition |
| --- | --- | --- |
| Cn1c(NC[C@@H](N)Cc2ccccc2)nc(-c2ccncc2)c(-c2ccc3ccccc3c2)c1=O | 28.2 µM (active) |  |
| COCCN1CCN(Cc2ccc(-c3n[nH]c4c3C(=O)c3c(NC(=O)NN5CCOCC5)cccc3-4)cc2)CC1 |  | -93.4% |
| Cc1nc2ccc(-n3ncc(C(=O)c4cc5ccccc5[nH]4)c3N)cc2[nH]1 | 11.2 µM (active) |  |
